The record followed here is PubChem BioAssay AID1445 (SRMLSC, 2008).

What is called inhibition is the relative decrease from the control value, in per cent.

The campaign covered roughly 220,000 compounds. About 910 (0.41%) were called active.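 How the source made its calls: active means primary inhibition above the hit cutoff, then over 50% inhibition at one or more dose response concentrations (cut at about 23% in these data, passing the limit was not always enough); inconclusive means conflicting primary data, or primary hits not chosen for dose response; inactive means low primary inhibition, or under 50% at every dose.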 The full list was thinned out, with actives kept by preference. Potency and affinity values are given separately.

For this experiment, the target named is Aminopeptidase N (Plasmodium falciparum (isolate 3D7)) (UniProt O96935). As to the kind of experiment: malaria alanyl aminopeptidase activity blockers – biochemical, fluorogenic H-Leu-NHMec substrate, 1536-well (AID 1445).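 Further: plate controls were DMSO full reaction for no effect and no enzyme background for full effect.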 Particulars: recombinant M1AAP, H-Leu-NHMec fluorogenic kinetic assay; at 30 µM, active compounds read high unless noted.
Sequence of Aminopeptidase N (Plasmodium falciparum (isolate 3D7)) (O96935 whole entry, looked up): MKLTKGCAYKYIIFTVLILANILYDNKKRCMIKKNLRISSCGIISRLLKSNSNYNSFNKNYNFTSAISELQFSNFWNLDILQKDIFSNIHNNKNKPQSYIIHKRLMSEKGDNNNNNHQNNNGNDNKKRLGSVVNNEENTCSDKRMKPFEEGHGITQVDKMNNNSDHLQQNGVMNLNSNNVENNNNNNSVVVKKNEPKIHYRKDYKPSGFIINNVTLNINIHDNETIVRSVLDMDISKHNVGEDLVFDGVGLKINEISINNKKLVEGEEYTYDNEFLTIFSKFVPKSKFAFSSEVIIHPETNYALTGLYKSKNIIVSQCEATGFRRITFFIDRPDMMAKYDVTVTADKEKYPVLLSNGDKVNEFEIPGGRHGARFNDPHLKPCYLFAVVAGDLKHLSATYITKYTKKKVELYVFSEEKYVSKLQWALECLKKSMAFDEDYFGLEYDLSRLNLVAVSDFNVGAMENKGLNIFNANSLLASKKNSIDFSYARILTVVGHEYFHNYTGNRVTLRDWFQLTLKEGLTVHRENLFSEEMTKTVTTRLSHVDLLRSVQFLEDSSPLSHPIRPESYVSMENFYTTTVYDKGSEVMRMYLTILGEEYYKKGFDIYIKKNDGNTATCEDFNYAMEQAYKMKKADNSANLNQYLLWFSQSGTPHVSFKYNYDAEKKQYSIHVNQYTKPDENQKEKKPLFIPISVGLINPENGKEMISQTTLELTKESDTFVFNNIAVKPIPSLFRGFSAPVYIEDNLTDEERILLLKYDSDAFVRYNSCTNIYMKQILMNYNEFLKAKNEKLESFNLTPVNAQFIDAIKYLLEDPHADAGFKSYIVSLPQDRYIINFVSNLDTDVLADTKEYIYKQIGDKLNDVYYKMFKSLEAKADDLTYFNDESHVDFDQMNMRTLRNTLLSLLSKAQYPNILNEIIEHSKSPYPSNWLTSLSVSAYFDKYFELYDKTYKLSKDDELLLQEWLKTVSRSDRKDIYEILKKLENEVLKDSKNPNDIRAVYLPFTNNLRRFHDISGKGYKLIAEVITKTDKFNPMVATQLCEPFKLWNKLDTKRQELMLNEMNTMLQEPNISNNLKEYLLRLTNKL
`CSc1nnc(-c2cc(-c3ccc(C)cc3)nc3ccccc23)o1`: the inhibition is -2.26% (inactive).

Consider `CCN(CC)C(=O)CSc1nc2ccsc2c(=O)n1CCCC(=O)NCCc1ccc(S(N)(=O)=O)cc1`, for which the inhibition is 11.4% (inactive).

As to `COc1cc2nc(C3CCC3)n(NC(=O)c3ccco3)c(=O)c2cc1OC`, the inhibition was 11.3% (inactive).

For `Cc1cnc(NC(=O)CSc2nnc(-c3ccncc3)n2C2CCCCC2)s1`, the inhibition is 4.18% (inactive).

In the case of `COc1ccc(/C=C2\SC(=S)N(N3CCOCC3)C2=O)c(OC)c1`, the inhibition is 1.37% (inactive).

As to `CC(=O)C1=C(O)C(=O)N(C2CCCCC2)C1c1ccccc1` (configuration not stated), the inhibition was 10.2% (inactive).

For the compound `Cc1cc(SCC(=O)N/N=C/c2ccc(O)c(O)c2)c(C)cc1Br`, the inhibition was -0.74% (inactive).

As for `CCOc1cc(C=C2C(=O)c3ccccc3C2=O)ccc1OCC(=O)Nc1ccc(C)cc1`, the inhibition was 2.91% (inactive).

Turning to `CCN(CC)S(=O)(=O)c1ccc2c(c1)nc(CCC(=O)OCC(=O)Nc1cc(Cl)cc(Cl)c1)n2C`, the inhibition is 0.35% (inactive).

With `O=C(NCc1ccco1)c1ccc(Br)c(S(=O)(=O)N2CCCCC2)c1`, the inhibition is 3.95% (inactive).

On to `O=[n+]1c2c(n([O-])c3ccccc31)CCCC2`, for which the inhibition is 2.78% (inactive).

`O=C(NCCCn1ccnc1)/C(=C\c1cccs1)NC(=O)c1ccco1`: the inhibition is 2.24% (inactive).

Consider `N#CC1=C(N)C2=C(N3CCCCC3)CCCC2C1(C#N)C#N` (configuration not stated), for which the inhibition was 27.6% (active).

As to `N=c1c2c3c(sc2nc2n1CCC2)CCCC3`, the inhibition was 7.32% (inactive).

In the case of `Cc1ccc(-c2nc3cc(N)ccc3o2)cc1`, the inhibition was 6.2% (inactive).

Take `COC(=O)c1ccc(-c2ccc(/C=N/N3C(=O)C4C5C=CC(C6CC56)C4C3=O)o2)cc1` (configuration not stated): the inhibition is 4.36% (inactive).

`CCOc1cc(C)c(C(C)C)cc1S(=O)(=O)n1ccc(C)n1`: the inhibition is -2.68% (inactive).

Consider `Cc1ccc(C(NC(=O)N2CCN(C)CC2)C(Cl)Cl)cc1F` (configuration not stated), for which the inhibition is 0.01% (inactive).

With `CC(C)N(C)C1CCN(C(=O)Nc2ccc(Cl)cc2)CC1`, the inhibition is 3.02% (inactive).

As to `CCC(=O)Oc1oc(-c2ccccc2)nc1C=Nc1ccccc1OC`, the inhibition is 24.3% (active).

With `Cc1cccc(C(=O)NNC(=O)c2ccc(Cl)cc2)c1O`, the inhibition was 27.7% (active).

For the compound `CSc1cc(-c2ccc(Cl)cc2)[nH]c(=O)c1C#N`, the inhibition is 0.84% (inactive).

As to `Cc1ccc(-c2ccc(=O)n(CC(=O)Nc3cccc(C(=O)N4CCN(C)CC4)c3)n2)cc1`, the inhibition is 6.7% (inactive).

`O=c1c2cc(NC(=S)NC3CC3)ccc2nc2n1CCCCC2`: the inhibition is -0.67% (inactive).

On to `COn1c(SCc2cccnc2)nc2ccccc2c1=O`, for which the inhibition was -0.13% (inactive).

For the compound `O=C(CCc1nnc(Cc2c[nH]c3ccccc23)o1)NC(C1CC1)C1CC1`, the inhibition is 1.78% (inactive).

As for `Cc1ccc(C(=O)ON=C2CCN(c3ccc([N+](=O)[O-])cc3)CC2)cc1`, the inhibition was 14.4% (inactive).

Consider `CCCN(CC1CC1)C(=S)NC(=O)C1CC1`, for which the inhibition was 3.89% (inactive).

Regarding `Cc1ccc(C)c(N2CCN(C(=O)c3ccc(CSc4nc5ccncc5[nH]4)cc3)CC2)c1`, the inhibition was -6.94% (inactive).

For the compound `O=S(=O)(Nc1nc2ccccc2nc1Nc1ccc2c(c1)OCCO2)c1cccs1`, the inhibition was 47.2% (active).

As for `O=C(N/N=C\c1cccnc1)C1c2ccccc2Oc2ccccc21`, the inhibition was 3.5% (inactive).

On to `NC(=O)CC(NC(=O)Cc1ccc(Br)cc1)c1ccc(N2CCN(c3ccccc3)CC2)c([N+](=O)[O-])c1` (configuration not stated), for which the inhibition is 7.14% (inactive).

As for `CN(CC(=O)Nc1ccccc1C(=O)N1CCCC1)S(=O)(=O)c1ccc(Br)cc1`, the inhibition was -0.21% (inactive).

On to `O=S(=O)(Nc1nc2ccccc2nc1Cl)c1ccccc1`, for which the inhibition is 7.23% (inactive).

Take `Cc1ccc(-n2c(N)c(C(=O)N3CCOCC3)sc2=S)cc1`: the inhibition is -1.83% (inactive).

In the case of `COc1ccc(-c2nc(CSCC(=O)N3CCN(c4cccc(C)c4)C(C)C3)c(C)o2)cc1OC` (configuration not stated), the inhibition is 23.8% (active).

For `O=C(Nc1nc(-c2cc3ccccc3oc2=O)cs1)c1ccco1`, the inhibition is 13.4% (inactive).

Regarding `Cc1cccc(NC(=O)N2CCCC2C(=O)Nc2ccccc2)c1` (configuration not stated), the inhibition was 13.2% (inactive).

Take `COc1ccc(OC)c2sc(NC(=O)c3ccc(S(=O)(=O)N(C)C)cc3)nc12`: the inhibition is 23.5% (active).

With `COc1cc(/C=N/NC(=O)Cc2c[nH]c3ccccc23)cc(OC)c1OC`, the inhibition was 8.03% (inactive).

For the compound `CC1=CSC2=NC(=O)/C(=C/c3cccc(OC(=O)c4ccco4)c3)C(=N)N12`, the inhibition was 8.4% (inactive).

Take `O=C(NCc1ccccc1)c1ccc2c(c1)C(=O)N(Cc1ccncc1)C2=O`: the inhibition is -0.3% (inactive).

For the compound `Cc1cccc(NC(=O)CSc2nc(-c3ccccc3)c(C#N)c(=O)[nH]2)c1C`, the inhibition is 14.7% (inactive).

With `Clc1ccc(/C=N/Nc2nnc(Cl)c3ccccc23)cc1`, the inhibition was 14.4% (inactive).

For the compound `O=C1CC(c2cccs2)c2ccc3ccccc3c2N1` (configuration not stated), the inhibition is 0.72% (inactive).

As to `O=[N+]([O-])c1cccc(-c2ccc(/C=N/NC(=S)Nc3ccccc3)o2)c1`, the inhibition was 2.03% (inactive).

As to `CCS(=O)(=O)N1CCC(C(=O)NCc2cccc(OC)c2)CC1`, the inhibition is -2.58% (inactive).

Turning to `COc1cnn(Cc2ccccc2)c(=O)c1SCc1ccccc1`, the inhibition was 2.35% (inactive).

As for `CCc1nnc(N/N=C/c2c(Cl)cccc2Cl)n1N`, the inhibition was 1.62% (inactive).

Regarding `NC(=O)N/N=C/c1ccc(-c2ccc([N+](=O)[O-])cc2)o1`, the inhibition was 2.91% (inactive).

Take `Cc1ccc(-c2csc(NC(=O)CSc3nc4ccccc4[nH]3)n2)cc1`: the inhibition was 7.06% (inactive).

Regarding `CCOc1ccccc1NC(=O)/C(C#N)=C/c1c(C)nn(-c2ccccc2)c1Cl`, the inhibition was 4.31% (inactive).

On to `CCOC(=O)c1c(C)oc2ccc(OC(=O)N3CCOCC3)cc12`, for which the inhibition was 3.42% (inactive).

Consider `O=C(NN1CCOCC1)c1sc2cccc(F)c2c1Cl`, for which the inhibition was 4.71% (inactive).

Consider `Fc1ccc2c(c1)C1C=CCC1C(c1cc3c(cc1Br)OCO3)N2` (configuration not stated), for which the inhibition was 5.12% (inactive).

Regarding `COc1ccc(C(=O)CC(=O)c2ccccc2O)cc1OC`, the inhibition is 2.33% (inactive).

As for `CCCCN(CC)S(=O)(=O)c1ccc2c(c1)CCCN2C(C)=O`, the inhibition was -2.36% (inactive).

For `O=c1c2ccccc2nc(SCc2cn3ccsc3n2)n1-c1ccc(F)cc1`, the inhibition is -8.24% (inactive).

With `O=S(=O)(c1ccc(Cl)cc1)N(CCCN1CCOCC1)Cc1cccs1`, the inhibition was 2.6% (inactive).

With `Cc1ccc(NC(=S)C2=C(O)c3sccc3N(C)S2(=O)=O)cc1`, the inhibition is 25.2% (active).

On to `O=C(C=C1CCN(c2ncc(C(F)(F)F)cc2Cl)CC1)NNC(=O)Nc1ccc(Cl)cc1`, for which the inhibition was 1.48% (inactive).

As to `Cc1ccc(S(=O)(=O)N(C)Cc2ccc(C(=O)N/N=C/c3ccc(OC(F)F)cc3)cc2)cc1`, the inhibition was -2.98% (inactive).

As for `Cc1cc(C)nc(NS(=O)(=O)c2cccs2)c1`, the inhibition was -0.13% (inactive).

With `CCN1C(=S)SC(=O)C1=C1C=C(C)N(Cc2ccco2)C(C)=C1`, the inhibition was 12.6% (inactive).

As to `CC1=C(C(=O)Nc2ccccn2)C(c2cn(C)nc2C)C2=C(CCCC2=O)N1` (configuration not stated), the inhibition was 9.42% (inactive).

Consider `Nc1nonc1C(=O)N/N=C/c1ccc(-c2cccc([N+](=O)[O-])c2)o1`, for which the inhibition is 7.55% (inactive).

`Cc1ccc2[nH]c(=O)c(CN(CC3COCCO3)C(=O)Nc3ccccc3C)cc2c1` (configuration not stated): the inhibition is 13.8% (inactive).

Turning to `CCC(=O)c1c(NC(C)C)cc(C)oc1=O`, the inhibition is 2.35% (inactive).

Regarding `CCOC(=O)CC(NC(C)=O)c1ccc([N+](=O)[O-])cc1` (configuration not stated), the inhibition was 2.95% (inactive).

For `Nc1nonc1-c1nc2ccccc2n1CC(=O)N/N=C\c1ccc(-c2ccc(Cl)cc2)o1`, the inhibition was -0.3% (inactive).

`O=C(N/N=C/c1ccc(Cl)s1)c1ccccc1[N+](=O)[O-]`: the inhibition was 9.55% (inactive).

Regarding `Cc1oc2cc([N+](=O)[O-])c(O)c([N+](=O)[O-])c2c1C(=O)c1ccc(Cl)cc1`, the inhibition is 16.5% (inactive).

`Cc1cc(C(=O)N2CCC(C)CC2)on1`: the inhibition was 9.58% (inactive).

As for `CCN(CC)S(=O)(=O)c1ccc(-c2nnc(SCC(=O)N3CCOCC3)o2)cc1`, the inhibition was -1.63% (inactive).

Turning to `O=C(CSc1nc2c(c(=O)n1-c1ccc(F)cc1)SCC2)NCC1CCCO1` (configuration not stated), the inhibition was 15.6% (inactive).

For `Cc1ccc(C(=O)C2=C(O)C(=O)N(Cc3ccccc3)C2c2cccnc2)o1` (configuration not stated), the inhibition is 15.2% (inactive).

As to `Cc1ccc(C)c(NC(=O)c2ccccc2NS(=O)(=O)c2cc([N+](=O)[O-])ccc2C)c1`, the inhibition is 8.58% (inactive).

As to `COc1ccc(NS(=O)(=O)c2cc(NC(=O)c3ccccc3F)ccc2N2CCCC2)cc1`, the inhibition is 3.17% (inactive).

As for `CCOc1cc(N2CCOCC2)c(OCC)cc1NC(=O)C(NC(=O)c1ccco1)C(C)C` (configuration not stated), the inhibition is 8.28% (inactive).

Turning to `Cc1nnc(SCC(=O)NCCN2C(=O)CSC2=O)s1`, the inhibition is 2.17% (inactive).

As for `CN1CCN(CC(=O)NC2CCCCC2)CC1`, the inhibition is -3.84% (inactive).

Turning to `Cc1ccc(C(=O)N2CCCC(c3ccc(Cl)cc3)=N2)cc1`, the inhibition is -2.39% (inactive).

For the compound `COc1ccc(/C=C2\SC(=S)N(C(Cc3ccccc3)C(=O)O)C2=O)cc1` (configuration not stated), the inhibition is 4.89% (inactive).

For the compound `CC(C)CN(C(=O)CSc1nnc2ccccn12)c1c(N)n(CC(C)C)c(=O)[nH]c1=O`, the inhibition is 6.58% (inactive).

`O=C(O)CSc1cc(C(=O)c2cc(F)ccc2O)cn2c(=O)c3c(-c4ccccc4)csc3nc12`: the inhibition is 21.3% (inactive).

As to `Cc1ccc(C(=O)/C=C2/NC(=O)CS2)cc1`, the inhibition is 17.7% (inactive).

`C=CCn1c(=O)c2ccccc2n2c(SCc3nnc(-c4ccccc4Br)o3)nnc12`: the inhibition was 2.98% (inactive).
